This note sets out measurements from paper PMC5540273 (PLoS ONE, 2017).

Some test systems named below: S6K1; SBK1; SGK2; SGK3; SGK; SIK2; SIK; SLK; SNRK; SRC.
Holding throughout (settings): concentration: 1 μM, replicates: in singlicate; n = 1
Assay [1] concerns RPS6KA5(Kin.Dom.2-C-terminal).
For assay [2], the system named is T1, RSK1(Kin.Dom.1-N-terminal).
T1 construct: gene RPS6KA1

Assay [3] deals with T2, RSK1(Kin.Dom.2-C-terminal).
T2 construct: gene RPS6KA1

Assay [4] relates to T3, RSK2(Kin.Dom.1-N-terminal).
T3 construct: gene RPS6KA3

Assay [5] deals with T4, RSK2(Kin.Dom.2-C-terminal).
T4 construct: gene RPS6KA3

The subject of assay [6] is T5, RSK3(Kin.Dom.1-N-terminal).
T5 construct: gene RPS6KA2

Assay [7] relates to T6, RSK3(Kin.Dom.2-C-terminal).
T6 construct: gene RPS6KA2

Assay [8] deals with T7, RSK4(Kin.Dom.1-N-terminal).
T7 construct: gene RPS6KA6

The test system of assay [9] is T8, RSK4(Kin.Dom.2-C-terminal).
T8 construct: gene RPS6KA6

Another assay concerns T9, SNARK.
T9 construct: gene NUAK2
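Also: KINOMEscan kinase panel screen.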

Regarding `Cc1cc(N2CCC(NS(=O)(=O)c3ccc(F)cc3)CC2)nc(Nc2cccc(C#N)c2)n1.O=C(O)C(F)(F)F` [GSK1653537], the “%Inh” value is recorded as 0% in [1]; 7% in assay [2]; 0% in [3]; 3% in [4]; 20% in assay [5]; 18% in assay [6]. Besides, the “%Inh” value worked out at 0% in assay [7]; 62% in [8]; 10% in assay [9]; 0% with S6K1; 0% in the assay on SBK1; 0% in the assay on SGK2. Moreover, the “%Inh” value in the assay on SGK3 was determined as 0%; in the assay with SGK it was 0%; in the assay with SIK2, 0%; in the assay on SIK it was 0%; in the assay with SLK it was 13%; in the assay with SNARK, 0%. Besides, the entries for the “%Inh” value in the assay with SNRK and with SRC were 0% and 5%, respectively.
Regarding `CS(=O)(=O)CCNCc1ccc(-c2ccc3ncnc(Nc4ccc(OCc5ccccc5)c(Cl)c4)c3c2)o1.Cl` [GW574783], the “%Inh” value in assay [1] amounted to 0%; in assay [2] it was 0%; in assay [3] it was 0%; in assay [4], 4%; in assay [5], 29%; in assay [6] it was 17%. In addition, the “%Inh” value worked out at 6% in assay [7]; 6% in assay [8]; 8% in assay [9]; 0% with S6K1; 3% in the assay on SBK1; 0% in the assay on SGK2. Also, the “%Inh” value in the assay with SGK3 is listed as 0%; in the assay on SGK it was 11%; with SIK2 it was 0%; in the assay with SIK, 0%; in the assay with SLK it was 25%; in the assay with SNARK it was 0%. In addition, the “%Inh” value came out at 0% in the assay on SNRK and 2% in the assay with SRC.
As to `Oc1ccc2ncnc(Nc3ccc(OCc4ccccc4)cc3)c2c1` [GI262866], the “%Inh” value in [1] turned out to be 0%; in assay [2], 0%; in assay [3], 0%; in assay [4], 0%; in [5] it was 0%; in assay [6], 5%. Moreover, the “%Inh” value is 0% in assay [7]; 0% in [8]; 0% in assay [9]; 0% in the assay with S6K1; 5% in the assay with SBK1; 0% in the assay with SGK2. Further, the “%Inh” value with SGK3 turned out to be 0%; in the assay with SGK it was 6%; in the assay on SIK2 it was 0%; in the assay on SIK, 0%; with SLK it was 1%; in the assay with SNARK, 0%. Besides, the “%Inh” value with SNRK and with SRC was 0% throughout.
In the case of `Cc1ccc(NC(=O)c2cccc(C#N)c2)cc1-c1ccc(C(=O)Nc2ccncc2)cc1` [GSK1398463], the “%Inh” value in assay [1] turned out to be 1%; in assay [2] it was 24%; in assay [3] it was 0%; in assay [4] it was 0%; in assay [5] it was 6%; in assay [6] it was 9%. The “%Inh” value is 0% in [7]; 0% in assay [8]; 1% in [9]; 11% in the assay on S6K1; 0% in the assay on SBK1; 10% in the assay with SGK2. In addition, the “%Inh” value is on record as 2% in the assay with SGK3; 0% with SGK; 15% with SIK2; 0% with SIK; 0% in the assay with SLK; 0% in the assay with SNARK. Also, the “%Inh” value was 17% in the assay with SNRK and 26% in the assay with SRC.
Regarding `Fc1ccc(-c2ncn(CCCNCc3ccccc3)c2-c2ccncc2)cc1`, the “%Inh” value in assay [1] stood at 7%; in assay [2] it was 0%; in assay [3] it was 22%; in assay [4] it was 0%; in assay [5], 22%; in assay [6], 16%. The “%Inh” value in assay [7] is 21%; in [8], 0%; in assay [9] it was 31%; in the assay on S6K1 it was 19%; with SBK1, 0%; in the assay on SGK2, 19%. Also, the “%Inh” value was determined as 0% with SGK3; 30% in the assay on SGK; 0% with SIK2; 9% with SIK; 35% in the assay with SLK; 5% with SNARK. The figures for the “%Inh” value with SNRK and with SRC were 5% and 24%, respectively.
For `Clc1cc(Nc2ncnc3cc[nH]c23)ccc1OCc1ccccn1`, the “%Inh” value in assay [1] is 1%; in [2], 0%; in assay [3], 28%; in [4], 10%; in assay [5], 0%; in [6] it was 26%. Moreover, the “%Inh” value in assay [7] was found to be 20%; in assay [8], 2%; in [9], 28%; in the assay on S6K1, 29%; with SBK1 it was 41%; in the assay on SGK2 it was 24%. Also, the “%Inh” value is listed as 28% in the assay on SGK3; 31% in the assay on SGK; 8% in the assay with SIK2; 16% in the assay on SIK; 21% with SLK; 27% in the assay with SNARK. In addition, the “%Inh” value is 26% in the assay with SNRK and 15% in the assay on SRC.
In the case of `Cl.Fc1ccccc1COc1ccc(Nc2ncnc3ccc(-c4nnc(C(F)(F)F)o4)cc23)cc1Cl` [GW424170], the “%Inh” value in assay [1] stood at 0%; in assay [2], 1%; in [3] it was 1%; in assay [4], 0%; in assay [5], 0%; in assay [6], 0%. Besides, the “%Inh” value in assay [7] is 0%; in assay [8], 0%; in assay [9] it was 2%; in the assay on S6K1, 0%; in the assay with SBK1, 0%; with SGK2 it was 0%. Also, the “%Inh” value in the assay on SGK3 came out at 0%; in the assay with SGK, 0%; in the assay with SIK2, 0%; in the assay with SIK it was 1%; with SLK, 20%; in the assay with SNARK it was 0%. Further, the “%Inh” value with SNRK and with SRC was 0% in each case.
Turning to `CS(=O)(=O)CCNCc1nc(-c2ccc3ncnc(Nc4ccc(OCc5cccc(F)c5)c(Cl)c4)c3c2)cs1.Cl` [GW583340], the “%Inh” value is given as 9% in assay [1]; 22% in assay [2]; 10% in assay [3]; 0% in assay [4]; 0% in [5]; 0% in assay [6]. Further, the “%Inh” value in assay [7] was 11%; in assay [8], 0%; in assay [9], 25%; with S6K1 it was 6%; in the assay with SBK1, 0%; in the assay on SGK2, 0%. Further, the “%Inh” value with SGK3 came out at 0%; with SGK, 0%; in the assay with SIK2, 0%; in the assay with SIK it was 0%; in the assay with SLK, 20%; in the assay on SNARK it was 0%. Moreover, the “%Inh” value in the assay with SNRK and in the assay on SRC was 0% in each case.
On to `Nc1nc(-c2ccc3c(N)n[nH]c3c2)cc(N2CCCCC2)n1` [GSK2228768], for which the “%Inh” value in assay [1] is 0%; in assay [2], 0%; in [3], 0%; in [4], 0%; in [5] it was 0%; in assay [6] it was 15%. Moreover, the “%Inh” value in assay [7] worked out at 0%; in assay [8], 0%; in assay [9] it was 0%; with S6K1, 0%; with SBK1, 3%; in the assay with SGK2, 0%. Further, the “%Inh” value in the assay with SGK3 is recorded as 0%; with SGK, 0%; in the assay on SIK2 it was 0%; with SIK it was 0%; in the assay on SLK it was 5%; in the assay with SNARK, 0%. Moreover, the “%Inh” value with SNRK is 0%; in the assay on SRC it was 15%.
For the molecule `CNc1nccc(-c2c(-c3ccc(F)cc3)ncn2C2CCN(C)CC2)n1` [SB-222903], the “%Inh” value in [1] was 12%; in assay [2], 0%; in assay [3] it was 32%; in assay [4], 5%; in [5], 0%; in assay [6] it was 0%. Besides, the “%Inh” value is 0% in assay [7]; 0% in assay [8]; 73% in [9]; 0% in the assay with S6K1; 0% in the assay on SBK1; 0% with SGK2. The “%Inh” value in the assay on SGK3 is recorded as 0%; in the assay on SGK it was 0%; in the assay with SIK2 it was 17%; in the assay with SIK, 0%; in the assay on SLK, 0%; with SNARK it was 0%. Besides, the “%Inh” value in the assay with SNRK and in the assay on SRC was 0% each time.
